EPAC1 antagonist = blocks human EPAC1 exchange factor; EPAC1 GEF assay, Rap1b-BODIPY-GDP exchange fluorescence; Potency, µM (top dose mostly 115 µM), without a hit: top-dose activity change, negative = inhibition, hits mostly inhibitors; 0.14% of 360,000 active; AID 720709;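 note: plate controls were vehicle for no effect and positive control for full effect; nearly all actives have a fitted effect of over 50% in size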
EPAC2 antagonist = EPAC2 (human) antagonism. EPAC2 GEF exchange of Rap1B-BODIPY-GDP, fluorescence. 0.18% of 360,000 active. Q8WZA2. AID 720708. Potency, µM (titrated, usually from 114 µM), for inactives: top-dose activity, negative = inhibition, actives largely listed as inhibitors; note: % is set by controls: 0 for no effect and ±100 for the full control effect; nearly all actives have a fitted effect of over 45% in size
EPAC2 agonist = EPAC2 (human) agonism. Potency, µM (highest dose often 154 µM), for inactives: at the top dose activation, usual class: activators. AID 720711. 0.079% of 360,000 active. EPAC2 activation, biochemical qHTS; response scale: 100% = 6.5 mM cAMP response. Q8WZA2; note: nearly all actives have a fitted effect of over 50% in size
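Nucleotide exchange monitored as fluorescence drop when BODIPY-GDP leaves Rap1B. Reaction: 100 nM EPAC2, 250 nM RAP1B-BODIPY-GDP, 50 uM GDP, room temperature, kinetic read over 30 min. Activity expressed relative to 6.5 mM cAMP.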
EPAC1 agonist = EPAC1 (human) agonism. EPAC1 agonist qHTS, biochemical assay; response scale: 100% = response to 6.5 mM cAMP. Potency, µM (top dose mostly 154 µM), inactives show at the top dose activation, hits mostly activators. 0.073% of 360,000 active; note: nearly all actives have a fitted effect of over 60% in size
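Multi-concentration qHTS readout: loss of Rap1B-bound BODIPY-GDP fluorescence driven by 100 nM EPAC1 with excess GDP (50 uM), monitored kinetically at room temperature; agonist response expressed relative to 6.5 mM cAMP.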
Numbers without * were called inactive; i = inactive; ? = inconclusive. This is a sample that favours compounds with a hit; in the whole collection about 0.38% have one here. Calls come from the whole dose curve; as a rule, active = well fitted curve in the direction sought with a large enough effect; inconclusive = small, poorly fitted or top-dose-only effect, or another doubt; inactive = no such curve, though single readings can be large; an effect the other way counts as inactive or inconclusive. Potency is the fitted concentration of half-maximal effect.

SMILES	EPAC1 antagonist	EPAC2 antagonist	EPAC2 agonist	EPAC1 agonist
CCCCn1c(N)c(N(CC(C)C)C(=O)C2CCN(S(=O)(=O)c3ccccc3)CC2)c(=O)[nH]c1=O	-0.9%	25.7%	1.0%	-2.2%
NC(=S)N=Nc1c(O)cc(O)c2[nH]c(=O)ccc12	50.1µM*	-28.8%	6.9%	8.3%
CC(C)(C)N1CC(c2nc3ccccc3n2CCOc2ccccc2)CC1=O (stereo not drawn)	9.5%	-11.4%	10µM*	-5.4%
COCCCN1C(=O)C(CC(=O)NCCN2CCOCC2)CC(C(=O)N2CCOCC2)=C1C (stereo not drawn)	-0.4%	-3.4%	16.1%	-2.0%
c1ccc2c3c([nH]c2c1)C(C1CCCCC1)N(Cc1ncc[nH]1)CC3 (stereo not drawn)	10.8%	-2.1%	5.6%	-4.0%
COc1cccc(C2c3[nH]c4ccccc4c3CCN2Cc2ncc[nH]2)c1 (stereo not drawn)	-3.8%	50.1µM*	6.8%	6.1%
c1ccc(-c2cnn3c(-c4ccccc4)c(-c4ccccc4)nc3n2)cc1	64.6%	i	89.1µM*	12.6µM*
NC(=O)C1CCN(CC(=O)Nc2cc(Cl)ccc2Oc2ccccc2)CC1	-7.6%	-15.9%	3.3%	6.4%
CCN(CC(=O)Nc1cc(Cl)ccc1C)C(=O)CCOc1ccccc1C	-5.2%	-13.5%	12.2%	-9.5%
N#Cc1c(-c2ccccc2)nc(SCc2ccc(Cl)cc2)[nH]c1=O	79.4µM*	?	-1.9%	-15.1%
CCN1C(=O)/C(=C/C=C2/SCCN2C)SC1=S	-6.2%	-3.6%	35.5µM*	100µM*
CCCN1CCN(C(=O)c2ccc3[nH]c(C)c(C)c3c2)CC1	8.3%	-4.7%	1.3%	-2.9%
Cc1[nH]c2ccc(C(=O)OC(C)C(=O)N(C)C3CCCCC3)cc2c1C (stereo not drawn)	-16.5%	-5.6%	21.8%	15.0%
CCCCn1nnnc1C1(C)CCC(=O)N1Cc1ccco1 (stereo not drawn)	3.1%	11.6%	6.5%	14.7%
CCN(CC)c1ccc2cc(C(=O)c3cccs3)c(=O)oc2c1	321.6%	i	79.4µM*	56.2µM*
CSc1nc(C)cc(C)c1S(=O)(=O)c1ccccc1C	-16.7%	35.5µM*	21.0%	12.6%
Cc1nn(CCc2nn[nH]n2)c2nc(-c3ccc(C4CCCCC4)cc3)cc(C(F)(F)F)c12	79.4µM*	?	-23.3%	-14.6%
COc1cc(C(=O)OC(C)c2ccc(F)cc2)ccc1OCC(=O)N1CCOCC1 (stereo not drawn)	-1.3%	-7.2%	0.3%	7.5%
CCc1nc2c(OCc3cccc(Cl)c3)cccn2c1N(C)C(C)=O	29.1%	3.2%	20µM*	6.9%
CCCC(=O)OCCNc1cc(SCc2ccco2)c2nonc2c1[N+](=O)[O-]	39.8µM*	-7.2%	-10.4%	0.7%
O=C(OCCN1C(=O)c2cccc3c(N4CCOCC4)ccc(c23)C1=O)c1cccc(Cl)c1	65.1%	169.8%	-44.4%	25.1µM*
CCN(CC)c1ccc2cc(-c3nc4ccccc4[nH]3)c(=O)oc2c1	53.4%	228.8%	6.7%	?
Nc1ccc(-c2nc3ccc(N)cc3[nH]2)cc1	?	-0.2%	13.4%	12.8%
CN1/C(=C\C=C2/SC(=S)N(CC(=O)O)C2=O)C(C)(C)c2ccccc21	0.6%	46.6%	112µM*	63.1µM*
COc1cc(NC(=O)CNC(=O)Cn2cnc3sc(C)c(C)c3c2=O)cc(OC)c1OC	5.9%	2.5%	-0.4%	1.8%
SMILES	EPAC1 antagonist	EPAC2 antagonist	EPAC2 agonist	EPAC1 agonist
CC1CC(C)CN(C(=O)c2cccc(S(=O)(=O)Nc3cc(C(F)(F)F)ccc3Cl)c2)C1 (stereo not drawn)	50.1µM*	50.1µM*	-14.3%	-12.7%
Cn1cccc1/C=C1/SC(=S)N(CC(=O)O)C1=O	?	7.2%	13.1%	15.5%
O=C(O)c1ccc(N/N=C/c2ccc(-c3ccccc3Cl)o2)cc1	-0.4%	39.8µM*	-4.6%	4.4%
C#CCOc1nc(C)cc(C)c1S(=O)(=O)c1ccccc1C	7.1%	28.2µM*	7.4%	1.9%
NS(=O)(=O)c1ccc(NC(=O)COC(=O)Cc2c[nH]c3ccccc23)cc1	-5.7%	-3.3%	3.4%	8.8%
CCOc1ccc(NC(=O)CN(C)C(=O)c2cc(-c3cccs3)nn2-c2ccccc2)cc1OCC	26.9%	36.0%	-8.5%	-11.4%
CN1CCS/C1=C\C=C1/SC(=S)N(CC(=O)O)C1=O	-29.2%	4.4%	?	22.4µM*
O=C(O)c1cc(S(=O)(=O)Nc2cc(Cl)ccc2Oc2ccccc2)ccc1O	?	39.8µM*	-3.9%	-0.3%

Bioassay records (PubChem BioAssay)
